The list is not random: actives were taken first. Their share in the collection is about 2.8%.
POLB inh: qHTS Assay for Inhibitors of DNA Polymerase Beta | AID 485314, 2010 | P06746 | Pol beta primer extension/strand displacement, fluorescence kinetic | Potency, µM (doses to about 114 µM), usual class: inhibitors | actives 1.3% (n = 340,000)
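Enzyme-only controls used 10 nM Pol beta; buffer lacking enzyme served as negative control. Compound preincubated 15 min, then 50 nM substrate added; 0 and 10 min reads at room temperature.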
Pol eta inh: qHTS for Inhibitors of Polymerase Eta. recombinant Pol eta, fluorescent DNA replication assay. Potency, µM (doses to about 114 µM), usual class: inhibitors. actives 1.2% (n = 390,000). AID 588591, 2011
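Pol eta (10 nM) was preincubated with compounds for 15 min at room temperature, after which fluorescent replication substrate (50 nM final) was added to start the reaction. Fluorescence was read kinetically at 0 and 10 min.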
POLK inh: qHTS for Inhibitors of Polymerase Kappa | DNA polymerase kappa (Homo sapiens), Q9UBT6 | purified Pol kappa, fluorescent DNA synthesis assay, 10 min | Potency, µM (top dose mostly 107 µM), usual class: inhibitors | actives 0.53% (n = 400,000) | AID 588579, 2011
Target sequence (Q9UBT6 whole entry, looked up): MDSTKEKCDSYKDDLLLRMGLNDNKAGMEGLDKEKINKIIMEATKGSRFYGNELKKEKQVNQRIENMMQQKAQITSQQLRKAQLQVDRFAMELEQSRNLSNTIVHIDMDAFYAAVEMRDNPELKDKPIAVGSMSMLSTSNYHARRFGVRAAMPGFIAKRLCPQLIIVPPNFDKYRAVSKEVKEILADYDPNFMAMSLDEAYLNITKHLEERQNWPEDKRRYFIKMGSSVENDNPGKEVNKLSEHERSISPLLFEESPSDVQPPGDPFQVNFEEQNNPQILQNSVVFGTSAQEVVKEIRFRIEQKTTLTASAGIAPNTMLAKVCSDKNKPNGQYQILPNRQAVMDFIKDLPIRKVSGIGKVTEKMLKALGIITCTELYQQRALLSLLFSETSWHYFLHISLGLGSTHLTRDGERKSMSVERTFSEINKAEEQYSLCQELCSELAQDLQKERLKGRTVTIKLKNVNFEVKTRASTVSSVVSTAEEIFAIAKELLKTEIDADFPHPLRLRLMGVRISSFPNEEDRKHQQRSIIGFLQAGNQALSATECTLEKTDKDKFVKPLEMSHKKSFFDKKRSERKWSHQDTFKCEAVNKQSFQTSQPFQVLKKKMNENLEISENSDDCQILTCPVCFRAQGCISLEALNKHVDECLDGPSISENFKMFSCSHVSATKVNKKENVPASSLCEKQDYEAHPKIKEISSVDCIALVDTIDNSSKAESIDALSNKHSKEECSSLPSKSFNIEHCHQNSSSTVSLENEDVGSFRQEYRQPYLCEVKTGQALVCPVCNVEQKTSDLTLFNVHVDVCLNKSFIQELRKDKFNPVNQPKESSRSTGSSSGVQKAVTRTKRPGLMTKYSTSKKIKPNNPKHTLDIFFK
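Kinetic fluorescence readout at 0 and 10 min followed reaction start with substrate at 50 nM final. Beforehand, enzyme (10 nM Pol kappa) stood 15 min with compound at room temperature; buffer-only wells were negative controls.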
POLI inh: qHTS for Inhibitors of Polymerase Iota | DNA polymerase iota (Homo sapiens), Q9UNA4 | Pol iota fluorescent replication assay, 10 min | Potency, µM (doses to about 115 µM), most hits filed as inhibitors | actives 1% (n = 390,000) | AID 588590, 2011
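Pol iota at 10 nM preincubated 15 min with compounds at room temperature; reaction started with fluorescent substrate, 50 nM final. Fluorescence read kinetically at 0 and 10 min; buffer-only wells as negative control.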
PI5P4K alpha inh: qHTS for Inhibitors of phosphatidylinositol 5-phosphate 4-kinase (PI5P4K) | Phosphatidylinositol 5-phosphate 4-kinase type-2 alpha (Homo sapiens), P48426 | PI5P4Kalpha enzyme, ADP-Glo luminescence, 60 min; active compounds read low | max response, % | actives 1.2% (n = 330,000) | AID 652105, 2013; active = max response of -50% or lower; inconclusive = between -30% and -50%; inactive = -30% or higher; note: value at the top dose of about 77 µM
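Quantitative HTS of the MLSMR library against PI5P4Kalpha with substrate. ATP added last at 5 microM final; room temperature, 60 minutes. Remaining ATP depleted, ADP converted and read as luminescence.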
WRN inhibitor: qHTS for Inhibitors of WRN Helicase; Bifunctional 3'-5' exonuclease/ATP-dependent helicase WRN (Homo sapiens), Q14191; WRN helicase unwinding, fluorescent forked duplex, kinetic; Potency, µM (highest dose often 114 µM), hits mostly inhibitors; actives 0.46% (n = 360,000); note: nearly all actives have a fitted effect of over 55% in size
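Kinetic red-fluorescence monitoring (525/598 nm) tracks WRN helicase activity after 100 nM fluorophore-quencher forked duplex and 2 mM ATP are added to 20 nM enzyme pretreated 15 min at room temperature with compound.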
A number is an active result; . = inactive; ? = inconclusive; / = no result given; ! = not confirmed by another sample; [ ] = remark or other dose. Unless noted, calls come from the whole dose curve; as a rule, active = well fitted curve in the direction sought with a large enough effect; inconclusive = small, poorly fitted or top-dose-only effect, or another doubt; inactive = no such curve, though single readings can be large; an effect the other way counts as inactive or inconclusive.

SMILES | POLB inh | Pol eta inh | POLK inh | POLI inh | PI5P4K alpha inh | WRN inhibitor
CCc1ccc(S(=O)(=O)c2nnn3c2nc(Nc2ccc(NC(C)=O)cc2)c2sccc23)cc1 | . | ? | . | 79.4µM | / | /
O=c1cc(O)c2c(=O)n(C3CCCCC3)c3ccccc3c2o1 | 45µM | ? | . | ? | / | .
COc1ccc(Nc2nc(N3CCCCC3)c3ccccc3n2)cc1 | . | . | . | . | . | .
Cc1nnc(SCC(=O)NC(=O)NCc2ccco2)s1 | . | . | . | . | . | .
O=C(O)/C(=C\c1ccco1)NC(=O)c1cccc2ccccc12 | . | 50.1µM | 50.1µM | ? | / | .
CCn1c(NCc2ccc(N(C)C)cc2)nc2ccccc21 | . | . | . | . | / | .
CC(C)NC(=O)CCn1c(SCc2c(F)cccc2Cl)nc2c(sc3ccccc32)c1=O | . | . | . | . | / | /
CCOC(=O)c1cc2c(=O)n3ccccc3nc2n(CC2CCCO2)c1=NC(=O)c1ccc(F)cc1 (stereo unspecified) | . | . | . | . | / | /
CCOc1ccc(NC(=O)/C=C/c2ccccc2)c([N+](=O)[O-])c1 | . | . | . | . | . | .
CNC(=S)N/N=C(\C)c1ccc2c(c1)OCO2 | . | . | . | . | -65 | .
COc1cc(-c2c(C#N)c(N)nc3[nH]c(=S)[nH]c(=O)c23)ccc1O | . | . | . | ? | -67 | .
COCCn1c(=O)c(-c2cc(F)cc(F)c2)nc2cnc(OC)nc21 | / | / | . | / | / | /
Cc1ccsc1C1NC(=O)c2c(sc3c2CCCC3)N1 (stereo unspecified) | . | ? | . | . | -68 | .
COc1ccc(Cl)cc1C(=O)NNC(=O)C1COc2ccccc2O1 (stereo unspecified) | . | . | . | . | -60 | .
COc1cccc(NC(=O)CCCn2nc(C)c3c(C)n(-c4ccccc4)nc3c2=O)c1 | . | . | . | . | . | .
N=c1c(S(=O)(=O)c2ccccc2)cc2c(=O)n3ccccc3nc2n1Cc1ccco1 | 18µM | ? | . | ? | . | .
CCN(CC)S(=O)(=O)c1ccc(N=Nc2c(N)[nH]c(=O)[nH]c2=O)cc1 | . | . | . | . | -67 | .
O=c1[nH]c(=S)[nH]cc1S(=O)(=O)c1cccc(Cl)c1 | . | . | . | . | -57.3 | .[11.6 µM]
COC(=O)/C(=C/Nc1ccc(O)cc1)[N+](=O)[O-] | . | . | . | 7.08µM | . | .
O=C(O)CCC(=O)N1N=C(c2ccco2)CC1c1ccco1 (stereo unspecified) | . | ? | ? | 50µM | . | .[11.6 µM]
Cc1sc(-n2cccc2)c(C(=O)O)c1C | ? | 89µM | . | ? | / | .
Cc1cc(OCC(=O)Nc2nnc(C3CC3)s2)ccc1[N+](=O)[O-] | . | . | . | . | . | .
COCOCCn1cc(CN2CCS(=O)(=O)N(Cc3ccc(-c4ccc(OC)nc4)cc3)C(C(C)C)C2=O)nn1 (stereo unspecified) | / | ? | / | / | . | .
CCOC(=O)c1cc2c(=O)n3ccccc3nc2n(Cc2ccco2)c1=NC(=O)c1ccc(OC)cc1 | . | . | ? | 22µM! | . | .
O=C(O)/C=C/C(=O)Nc1ccc(Cl)c(C(=O)O)c1 | ? | 44.7µM | . | ? | . | .
SMILES | POLB inh | Pol eta inh | POLK inh | POLI inh | PI5P4K alpha inh | WRN inhibitor
COc1ccccc1NC(=S)N1CCN(c2ccccc2F)CC1 | . | . | . | . | . | .
O=C1c2ccccc2C(=O)c2c(NCc3cccnc3)cccc21 | . | . | . | . | . | .
Cc1nc2ccccc2c(=O)n1/N=C/c1c(O)ccc2ccccc12 | . | . | . | ? | . | .
COc1ccc(Nc2nc(-c3ccc(C)cc3)nc3ccccc23)c(OC)c1 | . | . | . | . | / | /
COc1ccc(NC(=O)CC2C(=O)N(c3ccc(F)cc3)C(=O)N2Cc2ccco2)cc1 (stereo unspecified) | . | . | . | . | / | /
Cc1ccc(NC2=C(NCCO)C(=O)c3ccccc3C2=O)cc1 | . | . | . | 20µM | . | .
CC(=O)Nc1cccc(NC(=O)CSc2ccc(-c3ccccn3)nn2)c1 | 25µM | . | . | . | . | .
Cc1ccc(N(C(=O)c2csnn2)C(C(=O)NC2CCCCC2)c2cccnc2)cc1 (stereo unspecified) | . | . | . | . | . | .
CCOc1ccc(NC(=O)c2c(NC(=O)CNCCN3CCOCC3)sc3c2CCC3)cc1 | . | . | . | ? | . | .
O=C(Nc1c2c(nn1-c1ccc(Cl)cc1)CS(=O)(=O)C2)c1ccccc1F | . | . | . | . | / | /
Cc1cccc(NC(=O)C2CCCN2S(=O)(=O)c2cccc3cccnc23)c1 (stereo unspecified) | . | / | / | / | / | /
O=c1[nH]c2ccc(S(=O)(=O)N3CCN(c4ccccc4)CC3)cc2[nH]c1=O | 45µM | 79µM | ? | 40µM | / | ?
COc1ccc(CNc2ncnc3c2[nH]c2cc(OC)c(OC)cc23)cc1 | 6.31µM | ? | . | ? | . | .
O=C1/C(=C/c2ccco2)SC(=S)N1C1CCS(=O)(=O)C1 (stereo unspecified) | 13µM | . | ? | ? | ? | .
COc1ccc(-n2nnnc2SCC(=O)Nc2ccc3c(c2)OCCO3)cc1OC | . | ? | . | 50.1µM | . | .
CCN1C(=C(C#N)C#N)C=Cc2cc(C)ccc21 | . | . | . | . | . | .
CCOC(=O)c1ccc(NC(=O)CC2C(=O)N(c3ccc(C)cc3)C(=O)N2C2CCCC2)cc1 (stereo unspecified) | ? | . | . | . | / | /
COc1cccc(/C=N/NC(=O)c2ccc(N3CCCC3=O)cc2)c1 | 25.1µM | . | ? | ? | . | .
Cc1ccc2cc(C)c3nnc(SCC(=O)Nc4nc5c(s4)CCCC5)n3c2c1 | . | / | / | / | / | /
NS(=O)(=O)c1cccc(NC(=O)C(Cc2ccccc2)NC(=O)c2ccccc2)c1 (stereo unspecified) | . | . | . | . | . | .
CCOC(=O)c1sc(NN=C(C(=O)OC)C(=O)OC)c(C(=O)OCC)c1C | . | . | . | . | . | .
CS(=O)(=O)c1ccc(C(=O)OCC(=O)Nc2cc(C(F)(F)F)ccc2Cl)cc1[N+](=O)[O-] | / | / | . | . | / | /
O=C(O)CCc1ccc(-c2cccs2)n1Cc1ccco1 | 50µM | ? | . | ? | / | .[11.6 µM]
Nc1c(N2CCCC2)cc(Cl)c2nonc12 | ? | 22.4µM | ? | 1.58µM | / | .
CC1=C(C(=O)OCc2ccccc2)C(c2ccc(Br)cc2)NC(=O)N1CCCC(=O)O (stereo unspecified) | . | . | . | ? | -79.9 | .
Cc1cc(O)c(C(C)C)cc1N=Nc1ccccc1C(=O)O | . | . | . | . | -57 | .
Nc1c(O)ccc2c1C(=O)c1ccccc1C2=O | 50.1µM | ? | 79.4µM | ? | -56.9 | .
O=S1(=O)Nc2c(cc(Cl)c3ccc(Cl)nc23)-c2ccccc21 | / | / | 79µM | ? | / | /
CNC(=O)c1nn(C)c(=O)[nH]c1=O | / | . | . | . | . | .
